RTF Ca sens act: increases calcium sensitivity of human cardiac regulated thin filaments; 340,000 compounds, 0.24% hits; AID 493008; activation, % at 7.2 µM; IANBD-labeled TnC RTF fluorescence at EC20 calcium; 0% EC20 calcium, 100% full calcium; P19429+P45379;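 active = activation above the mean over all tested compounds plus 3 SD, cut at about 30% in these data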;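 also: rise in fluorescence read as greater calcium sensitivity of cardiac thin filaments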
LANA-H2A inh: blocks KSHV LANA binding to histone H2A/H2B. Q9QR71. cell-free LANA-H2A/H2B peptide, fluorescence polarization. inhibition, % (concentration not given with the values). 320,000 compounds, 0.6% hits. AID 2629; in the data active = inhibition mostly above about 10%, no sharp cut-off; inactive = mostly below about 6.7%
RTF Ca sens inh: cardiac RTF calcium desensitization; IANBD-labeled cardiac RTF, Ca2+ fluorescence; 340,000 compounds, 0.12% hits; inhibition, % at 7.15 µM;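 active = inhibition above the mean inhibition of all tested compounds plus 3 SD, cut at about 17% in these data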;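 also: assay run at fixed EC70 calcium of 1.6 mM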
LANA DNA inh: KSHV C-LANA DNA binding inhibition | MBP-C-LANA/FAM-LBS DNA binding, fluorescence polarization | inhibition, % at 9 µM | 340,000 compounds, 0.078% hits | AID 504423;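 active = highest replicate inhibition at or above 60% at 9 µM, even if other replicates fall short; inactive = all replicates below 60% inhibition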;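 also: 0% = neutral control wells and 100% = 4 µM acridine orange control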
Keap1 Nrf2 FP: inhibitors of human Keap1-Nrf2 protein-protein interaction; Q14145; Keap1 Kelch-Nrf2 peptide fluorescence polarization, 1536-well; inhibition, % at 9.4 µM; 340,000 compounds, 0.15% hits; in the data active = inhibition above about 12%;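 also: human Keap1 Kelch domain with fluorescein labeled Nrf2 9mer peptide probe; 0% = neutral control wells and 100% = peptide positive control; higher means more block of Keap1 binding to Nrf2 peptide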
Target sequence (Q14145 whole entry, looked up, the tested form may be a part): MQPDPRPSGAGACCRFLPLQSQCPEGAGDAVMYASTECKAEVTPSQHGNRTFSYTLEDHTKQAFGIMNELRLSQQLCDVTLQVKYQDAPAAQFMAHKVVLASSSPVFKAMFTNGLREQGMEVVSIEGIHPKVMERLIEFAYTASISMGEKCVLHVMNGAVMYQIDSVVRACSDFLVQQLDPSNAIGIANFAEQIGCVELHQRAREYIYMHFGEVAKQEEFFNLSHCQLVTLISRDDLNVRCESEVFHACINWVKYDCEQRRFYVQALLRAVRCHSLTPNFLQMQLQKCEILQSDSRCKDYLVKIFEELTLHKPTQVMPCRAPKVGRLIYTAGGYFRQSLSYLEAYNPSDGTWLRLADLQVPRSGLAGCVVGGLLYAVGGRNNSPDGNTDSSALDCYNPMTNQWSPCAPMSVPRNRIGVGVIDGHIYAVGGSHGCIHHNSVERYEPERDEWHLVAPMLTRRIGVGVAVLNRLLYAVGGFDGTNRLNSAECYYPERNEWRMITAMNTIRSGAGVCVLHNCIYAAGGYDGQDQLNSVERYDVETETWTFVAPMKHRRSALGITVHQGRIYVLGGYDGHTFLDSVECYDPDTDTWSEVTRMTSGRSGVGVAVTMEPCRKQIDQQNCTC
Active calls of the source: *. Hits are enriched below; roughly 1% of the tested compounds scored in any of these assays.

CCN(CC)c1ccc(C=C2C(=O)OC(c3ccccc3)OC2=O)cc1 (stereo not given) was read as RTF Ca sens act -6, LANA-H2A inh 5, RTF Ca sens inh -6, LANA DNA inh 1 and Keap1 Nrf2 FP -3.
`C/C(=N\N=C(N)N)c1ccc(C)c(C)c1` gave RTF Ca sens act -2, LANA-H2A inh 15*, RTF Ca sens inh -15, LANA DNA inh -1 and Keap1 Nrf2 FP -2.
Screening O=C(N/N=C1\CCCc2c1[nH]c1ccc(Cl)cc21)c1ccncc1 returned RTF Ca sens act 10, LANA-H2A inh 44*, RTF Ca sens inh -3, LANA DNA inh -3 and Keap1 Nrf2 FP -3.
`O=C(c1ccco1)N1CCN(C(c2ccccc2)c2nnnn2C2CCCC2)CC1` (stereo not given) gave RTF Ca sens act -2, LANA-H2A inh 0, RTF Ca sens inh -7, LANA DNA inh 2 and Keap1 Nrf2 FP -1.
`CCN(CC)c1ccc(/C=C(/C#N)C(=O)NCc2ccccc2)o1` gave RTF Ca sens act 111*, LANA-H2A inh -37, RTF Ca sens inh -108, LANA DNA inh -14 and Keap1 Nrf2 FP -147.
For Cc1cc(O)c(C(=O)/C=C/c2ccccc2O)c(=O)o1 the results were RTF Ca sens act -1, LANA-H2A inh 158*, RTF Ca sens inh -11, LANA DNA inh -2 and Keap1 Nrf2 FP -7.
`Cc1ccc(S(=O)(=O)N2CCN(C(=O)n3ccnc3)CC2)cc1` gave RTF Ca sens act -4, LANA-H2A inh 31*, RTF Ca sens inh 1, LANA DNA inh 1 and Keap1 Nrf2 FP -1.
For Cc1cc(S(=O)(=O)NCCCN2CCOCC2)ccc1Br the results were RTF Ca sens act -1, LANA-H2A inh 5, RTF Ca sens inh -10, LANA DNA inh -1 and Keap1 Nrf2 FP -1.
`COc1cc(C(=O)NNC(=O)c2cc(S(=O)(=O)N(C)C)ccc2N2CCCC2)cc(OC)c1OC` gave RTF Ca sens act -3, LANA-H2A inh 4, RTF Ca sens inh 7, LANA DNA inh 0 and Keap1 Nrf2 FP -3.
For C[C@H]1C[C@H]2[C@@H]3CCC4=CC(=O)C=C[C@]4(C)[C@@]3(F)[C@@H](O)C[C@]2(C)[C@@]1(O)C(=O)CO the results were RTF Ca sens act -2, LANA-H2A inh 10, RTF Ca sens inh 7, LANA DNA inh 0 and Keap1 Nrf2 FP 2.
Cc1ccc(C2C(C#N)=C(N)SC(N)=C2C#N)c(C)c1 was read as RTF Ca sens act 81*, LANA-H2A inh -14, RTF Ca sens inh -124, LANA DNA inh -4 and Keap1 Nrf2 FP -24.
Screening COc1ccc(CNC(=O)CN2C(=O)c3ccc([N+](=O)[O-])cc3C2=O)cc1 returned RTF Ca sens act -4, LANA-H2A inh 23*, RTF Ca sens inh 2, LANA DNA inh 0 and Keap1 Nrf2 FP -3.
COc1ccc(NC2=C(Cl)C(=O)N(c3ccccc3)C2=O)c(OC)c1 was read as RTF Ca sens act -3, LANA-H2A inh 15*, RTF Ca sens inh -22, LANA DNA inh 2 and Keap1 Nrf2 FP -1.
Screening O=C(Nc1nc2c(s1)CN(Cc1ccccc1)CC2)c1cccc(S(=O)(=O)N2CCc3ccccc32)c1 returned RTF Ca sens act 67*, LANA-H2A inh 3, RTF Ca sens inh -74, LANA DNA inh 9 and Keap1 Nrf2 FP -6.
CCCCCCC1(C)NC(=S)N(c2ccccc2)N1 (stereo not given) was read as RTF Ca sens act 1, LANA-H2A inh 13*, RTF Ca sens inh 4, LANA DNA inh 0 and Keap1 Nrf2 FP -5.
For O=C(COC(=O)c1cccc(F)c1)Nc1ccc(Cl)cn1 the results were RTF Ca sens act 4, LANA-H2A inh -2, RTF Ca sens inh 0, LANA DNA inh 0 and Keap1 Nrf2 FP -5.
O=c1c2ccccc2nc2n1CCC2 was read as RTF Ca sens act -1, LANA-H2A inh -3, RTF Ca sens inh 3, LANA DNA inh 2 and Keap1 Nrf2 FP 3.
CN1CCCN(C(c2ccccc2)c2ccc(Cl)cc2)CC1 (stereo not given) was read as RTF Ca sens act 2, LANA-H2A inh 29*, RTF Ca sens inh 9, LANA DNA inh 3 and Keap1 Nrf2 FP 0.
Cc1ccc(C2(c3ccccc3)NC(=O)N(CC(=O)NC3(C#N)CCCC3)C2=O)cc1C (stereo not given) was read as RTF Ca sens act -5, LANA-H2A inh active, RTF Ca sens inh -7, LANA DNA inh 0 and Keap1 Nrf2 FP -6.
N#Cc1c(N)oc(-c2ccc3c(c2)OCO3)c1-c1ccc2c(c1)OCO2 was read as RTF Ca sens act 8, LANA-H2A inh -1, RTF Ca sens inh -10, LANA DNA inh 2 and Keap1 Nrf2 FP -2.
For CCCCCCn1nc(C(=O)N(CCOC)c2c(N)n(CCCC)c(=O)[nH]c2=O)c2ccccc2c1=O the results were RTF Ca sens act 2, LANA-H2A inh 18*, RTF Ca sens inh 10, LANA DNA inh -1 and Keap1 Nrf2 FP 2.
CCOC(=O)CN1C(=O)S/C(=C/c2ccc(N3CCCCC3)o2)C1=O was read as RTF Ca sens act 70*, LANA-H2A inh -3, RTF Ca sens inh -48, LANA DNA inh -14 and Keap1 Nrf2 FP -6.
For S=C(NCCc1ccccc1)NCc1cccs1 the results were RTF Ca sens act -3, LANA-H2A inh -7, RTF Ca sens inh -9, LANA DNA inh -1 and Keap1 Nrf2 FP 1.
For CCNC(=S)N/N=C/c1sc(N2CCCCC2)nc1-c1cccs1 the results were RTF Ca sens act 33*, LANA-H2A inh 0, RTF Ca sens inh -19, LANA DNA inh 7 and Keap1 Nrf2 FP -2.
For CCOc1ccc(C(=O)Nc2ccc(N3CCN(C)CC3)cc2)cc1[N+](=O)[O-] the results were RTF Ca sens act 4, LANA-H2A inh 0, RTF Ca sens inh -11, LANA DNA inh 2 and Keap1 Nrf2 FP -4.
`COc1ccc(Cl)cc1NC(=O)c1cccc([N+](=O)[O-])c1O` gave RTF Ca sens act -1, RTF Ca sens inh 4, LANA DNA inh -1 and Keap1 Nrf2 FP -2.
For C/C(=C\c1ccccc1)C(=O)Nc1ccc(S(=O)(=O)Nc2ncccn2)cc1 the results were RTF Ca sens act -6, LANA-H2A inh 3, RTF Ca sens inh -9, LANA DNA inh 0 and Keap1 Nrf2 FP 3.
CC(C)(C)NC(=O)CC1C[C@H](C(=O)N2CCCCC2)[C@@]2(CCc3ccccc3)c3[nH]c4ccccc4c3CCN2C1=O (stereo not given in full) was read as RTF Ca sens act 3, LANA-H2A inh 32*, RTF Ca sens inh 0, LANA DNA inh 2 and Keap1 Nrf2 FP -3.
Screening CCOc1ccc(C(=S)N2CCCC2)cc1OCC returned RTF Ca sens act 7, LANA-H2A inh -2, RTF Ca sens inh -5, LANA DNA inh -1 and Keap1 Nrf2 FP -5.
For COCCSc1nnc(NC(=O)C(C)(C)C)s1 the results were RTF Ca sens act 10, LANA-H2A inh 43*, RTF Ca sens inh 5, LANA DNA inh 0 and Keap1 Nrf2 FP -3.
`Cc1ccc(C)c(N2CCN(C(=O)CN3C(=S)NC(C)(C)CC3C)CC2)c1` (stereo not given) gave RTF Ca sens act 31*, LANA-H2A inh -2, RTF Ca sens inh 6, LANA DNA inh 0 and Keap1 Nrf2 FP -6.

Bioassay records from PubChem BioAssay.
